The values that follow come from PubChem BioAssay.

Active and inactive are the calls of the source.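 Rule for the calls, unless noted: active = visual image review flags a hit and inhibition of aggregation exceeds 20%; inconclusive = visual hit but inhibition at or below 20%; inactive = no hit on visual image review.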

Usually inhibition stands for the relative decrease from the control value, in per cent.

One experiment in a line: inhibitors of TNFa-induced NFkB p65 translocation, primary screen, imaging, HUVEC, MLSMR starter and 10KST1 sets (AID 438;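 active = inhibition above 20% together with a positive visual image hit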;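 note: compound added about 3h40 before a 20 min TNFalpha stimulation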;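 for inhibition: signal is the nuclear over cytoplasmic p65 intensity ratio per well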). Conditions: HUVEC TNFa-induced p65 nuclear translocation; cell count: measured here: nuclei count (cytotoxicity indicator), at 2.08 µM; inhibition: at 2 µM, stronger effect = higher value, 0% TNFa-plus-vehicle, 100% no-TNFa wells.
For `COc1ccc(-c2nc(CCNC(=O)c3ccco3)cs2)cc1OC`, the cell count was 696 and the inhibition was -9.6% (inactive).

`CCN(CC)CCCNC1CCS(=O)(=O)C1` (stereo not given): the inhibition was -7.4% (inactive) and the cell count amounted to 730.

Consider `O=C(C1CCC(CNS(=O)(=O)c2cccc3cccnc23)CC1)N1CCCC1` (stereo not given), for which the inhibition is 5.5% (inactive) and the cell count amounted to 711.

Regarding `CCCc1cc(Nc2cccc(OC)c2)n2ncnc2n1`, the inhibition is -9.9% (inactive) and the cell count came out at 708.

Take `CC(=O)c1c(O)cc(C)n(Nc2nc(C)cc(C)n2)c1=O`: the cell count stood at 625 and the inhibition was -12.1% (inactive).

Regarding `CCOC(=O)C1CCN(C(=O)CN(Cc2ccccc2)S(C)(=O)=O)CC1`, the inhibition was 2.3% (inactive) and the cell count was determined as 370.

Regarding `Cc1nc(C)c2c(c1C(F)(F)F)-c1ccccc1C2(F)F`, the inhibition was 3.9% (inactive) and the cell count came out at 397.

For `CCCC(=O)Nc1ccc(NC(=O)c2ccccc2OC)cn1`, the cell count amounted to 376 and the inhibition was -3.6% (inactive).

With `O=C(CCc1ccc(S(=O)(=O)N2CCOCC2)cc1)NCCc1ccccn1`, the inhibition was 3.1% (inactive) and the cell count worked out at 709.

Consider `COC(=O)c1sc(N)c(C(=O)OC)c1COC(=O)C1CC(=O)N(Cc2ccco2)C1` (stereo not given), for which the cell count is 303 and the inhibition was -1.9% (inactive).

In the case of `CCC12CN3CC(CC)(CN(C1)C3c1ccc(OC(C)C)cc1)C2=O` (stereo not given), the cell count came to 692 and the inhibition was 12.1% (inactive).

For `Cc1ccccc1-c1nc(CN2CCC(C(=O)N3CCC(C(N)=O)CC3)CC2)c(C)o1`, the cell count is 576 and the inhibition is 6.1% (inactive).

For `CC1(C(=O)NC2CCCCC2)CCC(=O)N1Cc1cccs1` (stereo not given), the cell count worked out at 803 and the inhibition was -0.6% (inactive).

In the case of `CC(=O)Nc1cccc(NC(=O)C2CCCN2C(=O)Nc2ccc(C)cc2)c1` (stereo not given), the cell count was found to be 789 and the inhibition is -3.2% (inactive).

For `Cn1cccc1Cc1nnc(SCC(N)=O)n1-c1ccc(F)cc1`, the inhibition is 4.6% (inactive) and the cell count was 845.

As to `O=c1cc(CN2CCN(c3ccc(F)cc3)CC2)nc2sccn12`, the cell count stood at 280 and the inhibition was 3.4% (inactive).

Consider `Cc1cc2ccccc2n1CCNC(=O)c1ccc(S(=O)(=O)N2CCOCC2)cc1`, for which the cell count was 194 and the inhibition is 0.8% (inactive).

Take `COc1cc(N=c2ssnc2Cl)cc(OC)c1`: the cell count is 148 and the inhibition is -7.4% (inactive).

Take `COc1ccccc1C(=O)N1CCN(CCc2ccccc2)CC1`: the cell count stood at 341 and the inhibition was 3.2% (inactive).

`CCOc1cc(NC(=O)c2ccco2)c(OCC)cc1NC(=O)COc1ccccc1C`: the cell count came to 388 and the inhibition is 0% (inactive).

With `O=C(c1ccc(CNc2c(N3CCCC3)c(=O)c2=O)cc1)N1CCc2ccccc2C1`, the cell count was 535 and the inhibition is 2.3% (inactive).

As for `CCOC(=O)c1c(C)n(C)c2c(C)cc(O)c(OC(C)=O)c12`, the inhibition is -5% (inactive) and the cell count was found to be 292.

For the molecule `Cc1nnc(SC(=O)N2c3ccccc3Sc3ccccc32)s1`, the inhibition was 12% (inactive) and the cell count was 348.

For the molecule `O=C(O)CCCc1nc(-c2ccccc2)no1`, the inhibition was -1.7% (inactive) and the cell count was determined as 726.

In the case of `Cc1ccc(S(=O)(=O)N2CCN(C(=O)CSc3nnnn3C)C2)cc1`, the inhibition was -14.6% (inactive) and the cell count was 348.

A short description of another experiment: inhibitors of mutant huntingtin aggregation, primary screen, imaging, exon1htt(103Q)mCFP cells, high-content imaging (AID 483).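 For nuclei count: percent of the per-plate median nuclei count of sample wells.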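 Note: compound exposure lasted 3 days before fixation.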 Conditions: exon1htt(103Q)mCFP cell line, aggregate imaging, at 2 µM; inhibition of aggregation: stronger effect = higher value; nuclei count: measured here: cell count, toxicity.
`CCOP(=O)(c1ccc(N(C)C)cc1)C(O)c1c(Cl)cccc1Cl` (stereo not given): the nuclei count came out at 99.5% and the inhibition of aggregation is 20% (inactive).

For the molecule `Cc1[nH]n(C(N)=S)c(=O)c1C(c1ccccc1)C(C#N)C#N` (stereo not given), the nuclei count came out at 107% and the inhibition of aggregation was -2.9% (inactive).

On to `CCNc1ccc2c(Cl)cc(=O)oc2c1`, for which the inhibition of aggregation was 25.1% (inactive) and the nuclei count was found to be 72.6%.

As for `Cc1ccnc(NS(=O)(=O)c2ccc(NC(=O)Cc3cccs3)cc2)n1`, the nuclei count turned out to be 67% and the inhibition of aggregation is 0.7% (inactive).

For `O=c1oc2ccccc2c(O)c1CN1CCCCC1`, the nuclei count came to 48.1% and the inhibition of aggregation was 4.9% (inactive).

For the molecule `CCOCCn1c(CN2CCC(Cc3ccccc3)CC2)nc2c1c(=O)n(C)c(=O)n2C`, the inhibition of aggregation is 25.3% (inactive) and the nuclei count amounted to 84.1%.

As to `NC(=O)c1cc(-c2ccccc2)nc(N2CCOCC2)n1`, the inhibition of aggregation was -2.6% (inactive) and the nuclei count stood at 91%.

Regarding `O=C(CN1C(=O)c2ccccc2S1(=O)=O)Nc1ccc(S(=O)(=O)N2CCCCCC2)cc1`, the nuclei count was 99.9% and the inhibition of aggregation was -11.1% (inactive).

As to `COC(=O)C1=C(C)Nc2ncnn2C1c1ccc(C)o1` (stereo not given), the inhibition of aggregation was -58.3% (inactive) and the nuclei count is 95.5%.

Regarding `CC1Cc2ccccc2N1C(=O)c1cnsn1` (stereo not given), the nuclei count was 103% and the inhibition of aggregation was -10.5% (inactive).

`COc1ccc(C(=O)OCC(=O)NCc2ccco2)cc1OC`: the nuclei count is 107% and the inhibition of aggregation is -1.1% (inactive).

`CCOC(=O)Cn1c(S(=O)(=O)Cc2ccccc2)nc2ccccc21`: the nuclei count came out at 110% and the inhibition of aggregation is -22.5% (inactive).

Consider `CCOC(=O)C1CCN(c2c(NC3CCCCCCC3)c(=O)c2=O)CC1`, for which the inhibition of aggregation was -6.4% (inactive) and the nuclei count stood at 103%.

With `COc1ccc2c(c1)C1(Nc3ccccc3-c3nc4ccccc4n31)C(=O)N2` (stereo not given), the nuclei count was 78% and the inhibition of aggregation is 11.7% (inactive).

As to `Cc1cccc(NC(=O)CC2NC3CCCCC3NC2=O)c1` (stereo not given), the inhibition of aggregation is -8.2% (inactive) and the nuclei count was 81%.

Consider `COc1ccc(-c2nc(CCNC(=O)c3ccco3)cs2)cc1OC`, for which the nuclei count was determined as 102% and the inhibition of aggregation was -8.9% (inactive).

As for `CCN(CC)CCCNC1CCS(=O)(=O)C1` (stereo not given), the inhibition of aggregation is 10.5% (inactive) and the nuclei count worked out at 126%.

As to `O=C(C1CCC(CNS(=O)(=O)c2cccc3cccnc23)CC1)N1CCCC1` (stereo not given), the nuclei count was 67.8% and the inhibition of aggregation is -15.3% (inactive).

On to `CCCc1cc(Nc2cccc(OC)c2)n2ncnc2n1`, for which the nuclei count was 100% and the inhibition of aggregation was -22.9% (inactive).

As for `CC(=O)c1c(O)cc(C)n(Nc2nc(C)cc(C)n2)c1=O`, the nuclei count stood at 91.3% and the inhibition of aggregation was -23.4% (inactive).

On to `CCOC(=O)C1CCN(C(=O)CN(Cc2ccccc2)S(C)(=O)=O)CC1`, for which the nuclei count came to 102% and the inhibition of aggregation is -32.7% (inactive).

Turning to `Cc1nc(C)c2c(c1C(F)(F)F)-c1ccccc1C2(F)F`, the nuclei count is 108% and the inhibition of aggregation is -0.1% (inactive).

`CCCC(=O)Nc1ccc(NC(=O)c2ccccc2OC)cn1`: the inhibition of aggregation is 18.8% (inactive) and the nuclei count was 90.7%.

For the molecule `O=C(CCc1ccc(S(=O)(=O)N2CCOCC2)cc1)NCCc1ccccn1`, the inhibition of aggregation is -8% (inactive) and the nuclei count came to 104%.

As to `COC(=O)c1sc(N)c(C(=O)OC)c1COC(=O)C1CC(=O)N(Cc2ccco2)C1` (stereo not given), the inhibition of aggregation is -1.7% (inactive) and the nuclei count worked out at 100%.

With `CCC12CN3CC(CC)(CN(C1)C3c1ccc(OC(C)C)cc1)C2=O` (stereo not given), the nuclei count came out at 93.2% and the inhibition of aggregation is 10.5% (inactive).

Regarding `Cc1ccccc1-c1nc(CN2CCC(C(=O)N3CCC(C(N)=O)CC3)CC2)c(C)o1`, the inhibition of aggregation was 1.2% (inactive) and the nuclei count worked out at 87.6%.

For the molecule `CC1(C(=O)NC2CCCCC2)CCC(=O)N1Cc1cccs1` (stereo not given), the inhibition of aggregation was 1.4% (inactive) and the nuclei count was 104%.

For the molecule `CC(=O)Nc1cccc(NC(=O)C2CCCN2C(=O)Nc2ccc(C)cc2)c1` (stereo not given), the nuclei count was found to be 89.4% and the inhibition of aggregation was 0.5% (inactive).

Consider `Cn1cccc1Cc1nnc(SCC(N)=O)n1-c1ccc(F)cc1`, for which the nuclei count is 102% and the inhibition of aggregation is 15.1% (inactive).

Regarding `O=c1cc(CN2CCN(c3ccc(F)cc3)CC2)nc2sccn12`, the inhibition of aggregation was 19.5% (inactive) and the nuclei count came out at 95%.

As for `Cc1cc2ccccc2n1CCNC(=O)c1ccc(S(=O)(=O)N2CCOCC2)cc1`, the inhibition of aggregation is 14.3% (inactive) and the nuclei count worked out at 93.1%.

Turning to `COc1cc(N=c2ssnc2Cl)cc(OC)c1`, the nuclei count worked out at 74.7% and the inhibition of aggregation was 0.8% (inactive).

As for `COc1ccccc1C(=O)N1CCN(CCc2ccccc2)CC1`, the nuclei count was determined as 100% and the inhibition of aggregation is -5.8% (inactive).

As to `CCOc1cc(NC(=O)c2ccco2)c(OCC)cc1NC(=O)COc1ccccc1C`, the inhibition of aggregation was -11.9% (inactive) and the nuclei count came out at 107%.

With `O=C(c1ccc(CNc2c(N3CCCC3)c(=O)c2=O)cc1)N1CCc2ccccc2C1`, the inhibition of aggregation is -13.5% (inactive) and the nuclei count came out at 100%.

Take `CCOC(=O)c1c(C)n(C)c2c(C)cc(O)c(OC(C)=O)c12`: the nuclei count turned out to be 96.7% and the inhibition of aggregation is -6.8% (inactive).

In the case of `Cc1nnc(SC(=O)N2c3ccccc3Sc3ccccc32)s1`, the inhibition of aggregation was 39.8% (active) and the nuclei count worked out at 99.9%.

On to `O=C(O)CCCc1nc(-c2ccccc2)no1`, for which the nuclei count is 91.6% and the inhibition of aggregation was -4.5% (inactive).

As to `Cc1ccc(S(=O)(=O)N2CCN(C(=O)CSc3nnnn3C)C2)cc1`, the nuclei count was found to be 92.8% and the inhibition of aggregation was 1.4% (inactive).
